Measurements: the supplement of paper PMC10849652
Targets with a hit are over-represented here; the source holds about 7,900 in all. About 0.6% of all pairs of compound and target were hits.

Compound: CC(C)C1=C2N=C(C=C(N2N=C1)NCC3=CC=CC=C3)NCCCCCCN
Assay: log2 fold change, soluble protein after heating vs DMSO (PISA); higher = thermal stabilisation; K562 cells, 10 uM, 30 min; active = over 0.2 and 3.5 SD of the protein, either way, in both replicates (recomputed)
Summary of the method: (§1)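 K562 cells at 2×10^6 cells/mL were exposed to 10 μM compound for 30 min, then aliquots were heated for 3 min across 48°C-58°C, pooled, and extracted in PBS containing 0.5% NP-40 at 4°C. The supernatant after 21,000xg for 90 min was taken as soluble protein and measured by TMTpro 16plex LC-MS/MS with channel sums equalised. Thermal stability is reported relative to control samples, with values from duplicates. Fold changes are given on a log2 scale.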

Sequence of UniProt O00567 (O00567 whole entry, looked up): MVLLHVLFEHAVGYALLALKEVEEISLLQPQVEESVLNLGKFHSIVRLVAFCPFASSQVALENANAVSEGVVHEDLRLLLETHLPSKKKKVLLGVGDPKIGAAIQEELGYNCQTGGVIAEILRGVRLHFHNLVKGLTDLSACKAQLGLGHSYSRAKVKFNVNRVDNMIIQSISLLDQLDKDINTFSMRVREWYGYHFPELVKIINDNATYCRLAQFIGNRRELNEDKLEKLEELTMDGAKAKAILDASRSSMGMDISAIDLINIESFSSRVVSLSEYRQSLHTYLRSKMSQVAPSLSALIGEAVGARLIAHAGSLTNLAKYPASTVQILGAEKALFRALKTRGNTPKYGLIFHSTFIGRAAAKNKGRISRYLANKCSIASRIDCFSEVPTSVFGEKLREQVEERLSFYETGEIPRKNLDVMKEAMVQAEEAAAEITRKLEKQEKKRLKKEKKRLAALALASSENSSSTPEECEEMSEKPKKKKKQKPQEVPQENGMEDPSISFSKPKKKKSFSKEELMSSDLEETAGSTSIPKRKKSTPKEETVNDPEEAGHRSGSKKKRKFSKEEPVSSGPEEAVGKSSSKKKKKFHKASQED
Sequence of UniProt Q7L1V2 (Q7L1V2 whole entry, looked up): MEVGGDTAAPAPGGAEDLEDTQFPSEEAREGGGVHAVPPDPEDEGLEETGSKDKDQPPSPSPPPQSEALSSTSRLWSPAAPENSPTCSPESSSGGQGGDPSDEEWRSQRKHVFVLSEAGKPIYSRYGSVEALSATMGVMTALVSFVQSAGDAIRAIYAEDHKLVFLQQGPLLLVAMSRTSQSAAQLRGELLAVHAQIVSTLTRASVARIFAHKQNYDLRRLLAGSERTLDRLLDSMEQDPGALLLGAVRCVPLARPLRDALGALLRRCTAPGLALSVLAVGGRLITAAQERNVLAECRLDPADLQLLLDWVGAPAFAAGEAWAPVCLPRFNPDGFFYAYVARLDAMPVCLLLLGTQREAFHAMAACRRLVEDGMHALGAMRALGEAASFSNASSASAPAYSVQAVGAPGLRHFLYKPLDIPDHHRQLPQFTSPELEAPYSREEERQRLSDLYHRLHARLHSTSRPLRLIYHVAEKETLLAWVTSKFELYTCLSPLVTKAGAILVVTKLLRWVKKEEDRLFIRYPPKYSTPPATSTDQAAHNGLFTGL
Sequence of UniProt Q16795 (Q16795 whole entry, looked up): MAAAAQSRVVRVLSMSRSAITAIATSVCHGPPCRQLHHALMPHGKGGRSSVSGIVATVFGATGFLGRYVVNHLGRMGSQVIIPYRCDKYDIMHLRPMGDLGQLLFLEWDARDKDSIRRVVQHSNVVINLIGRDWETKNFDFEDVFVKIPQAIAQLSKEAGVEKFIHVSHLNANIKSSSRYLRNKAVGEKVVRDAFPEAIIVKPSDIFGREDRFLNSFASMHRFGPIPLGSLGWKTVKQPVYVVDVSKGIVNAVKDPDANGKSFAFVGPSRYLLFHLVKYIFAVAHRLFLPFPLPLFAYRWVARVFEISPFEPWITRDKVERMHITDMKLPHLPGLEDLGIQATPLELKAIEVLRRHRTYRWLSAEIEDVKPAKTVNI
Sequence of UniProt Q9H1E3 (Q9H1E3 whole entry, looked up): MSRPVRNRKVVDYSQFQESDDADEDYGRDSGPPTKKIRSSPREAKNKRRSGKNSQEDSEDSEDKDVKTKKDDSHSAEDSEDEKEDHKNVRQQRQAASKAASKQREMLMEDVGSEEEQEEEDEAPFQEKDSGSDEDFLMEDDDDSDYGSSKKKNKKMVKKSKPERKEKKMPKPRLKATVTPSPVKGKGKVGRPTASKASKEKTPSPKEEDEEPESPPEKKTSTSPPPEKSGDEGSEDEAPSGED
Sequence of UniProt Q9UMY1 (Q9UMY1 whole entry, looked up): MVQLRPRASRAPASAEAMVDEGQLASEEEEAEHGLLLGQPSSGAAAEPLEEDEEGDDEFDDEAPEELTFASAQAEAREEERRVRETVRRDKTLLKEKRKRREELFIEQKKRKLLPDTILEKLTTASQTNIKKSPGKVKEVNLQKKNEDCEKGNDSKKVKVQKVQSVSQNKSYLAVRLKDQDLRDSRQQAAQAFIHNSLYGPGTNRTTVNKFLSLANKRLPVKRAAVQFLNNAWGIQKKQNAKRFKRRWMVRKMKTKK
Sequence of UniProt P19338 (P19338 whole entry, looked up): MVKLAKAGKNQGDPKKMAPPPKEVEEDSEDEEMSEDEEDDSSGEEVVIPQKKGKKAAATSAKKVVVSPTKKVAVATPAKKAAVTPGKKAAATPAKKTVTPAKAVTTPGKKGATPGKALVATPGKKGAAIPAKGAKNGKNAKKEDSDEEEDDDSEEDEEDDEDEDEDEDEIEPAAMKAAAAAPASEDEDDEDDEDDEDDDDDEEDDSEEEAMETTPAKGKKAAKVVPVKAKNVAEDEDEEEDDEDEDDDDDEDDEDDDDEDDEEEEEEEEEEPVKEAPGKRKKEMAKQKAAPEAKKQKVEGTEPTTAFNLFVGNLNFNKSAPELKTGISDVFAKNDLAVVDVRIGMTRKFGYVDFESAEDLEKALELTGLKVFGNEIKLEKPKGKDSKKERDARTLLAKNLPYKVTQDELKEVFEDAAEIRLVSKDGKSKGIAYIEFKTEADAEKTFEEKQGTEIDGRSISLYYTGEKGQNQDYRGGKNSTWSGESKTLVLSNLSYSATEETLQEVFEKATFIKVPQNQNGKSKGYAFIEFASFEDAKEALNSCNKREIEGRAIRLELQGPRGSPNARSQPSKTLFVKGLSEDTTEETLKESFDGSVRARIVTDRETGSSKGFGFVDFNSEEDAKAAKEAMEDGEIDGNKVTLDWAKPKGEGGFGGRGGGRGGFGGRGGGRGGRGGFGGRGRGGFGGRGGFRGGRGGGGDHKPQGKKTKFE
Sequence of UniProt Q9BV86 (Q9BV86 whole entry, looked up): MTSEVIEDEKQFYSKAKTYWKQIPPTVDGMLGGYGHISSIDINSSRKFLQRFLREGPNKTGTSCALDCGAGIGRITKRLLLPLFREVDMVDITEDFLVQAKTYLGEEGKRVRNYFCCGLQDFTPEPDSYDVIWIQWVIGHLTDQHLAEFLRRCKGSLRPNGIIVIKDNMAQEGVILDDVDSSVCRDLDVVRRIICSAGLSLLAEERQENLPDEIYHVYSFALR
Sequence of UniProt Q92621 (Q92621 whole entry, looked up): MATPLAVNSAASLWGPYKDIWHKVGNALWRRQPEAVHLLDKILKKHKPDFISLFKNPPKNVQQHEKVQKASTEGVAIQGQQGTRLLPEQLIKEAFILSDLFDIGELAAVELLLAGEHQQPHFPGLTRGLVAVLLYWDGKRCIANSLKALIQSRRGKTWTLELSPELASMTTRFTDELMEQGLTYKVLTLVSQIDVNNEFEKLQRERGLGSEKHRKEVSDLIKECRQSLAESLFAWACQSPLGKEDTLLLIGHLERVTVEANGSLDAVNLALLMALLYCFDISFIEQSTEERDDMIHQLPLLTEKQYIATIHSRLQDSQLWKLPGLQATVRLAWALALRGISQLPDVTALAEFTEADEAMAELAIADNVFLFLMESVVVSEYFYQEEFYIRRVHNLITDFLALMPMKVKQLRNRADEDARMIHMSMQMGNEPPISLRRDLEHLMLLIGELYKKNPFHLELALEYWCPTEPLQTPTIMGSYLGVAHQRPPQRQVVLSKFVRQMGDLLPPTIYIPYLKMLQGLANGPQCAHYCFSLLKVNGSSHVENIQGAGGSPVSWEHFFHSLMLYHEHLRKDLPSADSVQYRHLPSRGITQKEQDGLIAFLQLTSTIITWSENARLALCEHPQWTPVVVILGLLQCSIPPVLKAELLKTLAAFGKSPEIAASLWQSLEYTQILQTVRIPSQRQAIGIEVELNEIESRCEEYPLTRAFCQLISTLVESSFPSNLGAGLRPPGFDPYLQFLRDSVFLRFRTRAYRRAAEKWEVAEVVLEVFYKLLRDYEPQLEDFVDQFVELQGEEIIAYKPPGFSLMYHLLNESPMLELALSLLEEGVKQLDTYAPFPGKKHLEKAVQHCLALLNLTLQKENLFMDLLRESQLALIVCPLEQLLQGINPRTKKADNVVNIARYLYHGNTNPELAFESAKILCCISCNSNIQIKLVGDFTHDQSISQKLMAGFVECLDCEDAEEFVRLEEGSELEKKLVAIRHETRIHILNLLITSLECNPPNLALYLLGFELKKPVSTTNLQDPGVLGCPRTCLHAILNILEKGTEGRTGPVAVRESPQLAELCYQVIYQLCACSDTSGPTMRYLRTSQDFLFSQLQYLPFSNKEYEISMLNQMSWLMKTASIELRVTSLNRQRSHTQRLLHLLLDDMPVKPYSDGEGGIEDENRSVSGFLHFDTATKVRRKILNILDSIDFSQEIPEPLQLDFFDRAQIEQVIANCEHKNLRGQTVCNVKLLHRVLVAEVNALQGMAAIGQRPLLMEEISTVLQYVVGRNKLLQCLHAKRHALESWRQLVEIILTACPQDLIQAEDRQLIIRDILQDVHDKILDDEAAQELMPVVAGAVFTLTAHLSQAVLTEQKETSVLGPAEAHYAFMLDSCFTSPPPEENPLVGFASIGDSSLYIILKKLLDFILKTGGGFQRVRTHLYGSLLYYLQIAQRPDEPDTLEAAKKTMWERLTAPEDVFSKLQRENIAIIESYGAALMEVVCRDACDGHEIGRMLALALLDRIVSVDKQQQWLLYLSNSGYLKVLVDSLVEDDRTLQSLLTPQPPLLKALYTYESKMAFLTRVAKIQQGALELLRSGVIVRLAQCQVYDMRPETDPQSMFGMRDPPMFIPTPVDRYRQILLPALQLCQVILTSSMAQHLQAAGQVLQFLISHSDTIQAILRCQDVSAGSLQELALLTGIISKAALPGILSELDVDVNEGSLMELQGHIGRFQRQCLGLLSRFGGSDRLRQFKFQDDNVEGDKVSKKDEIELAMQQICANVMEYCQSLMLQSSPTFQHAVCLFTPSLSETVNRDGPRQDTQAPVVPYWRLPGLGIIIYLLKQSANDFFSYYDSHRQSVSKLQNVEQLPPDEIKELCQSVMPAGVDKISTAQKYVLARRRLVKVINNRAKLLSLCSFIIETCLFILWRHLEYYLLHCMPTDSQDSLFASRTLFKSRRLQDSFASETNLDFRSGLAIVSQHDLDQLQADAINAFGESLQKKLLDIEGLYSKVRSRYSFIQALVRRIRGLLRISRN

Target	log2 fold change
NDUFA6 (UniProt P56556)	-0.05 (inactive)
MORF4L2 (UniProt Q15014)	0.052 (inactive)
NOL7 (UniProt Q9UMY1)	0.016 (inactive)
NELFA (UniProt Q9H3P2)	-0.054 (inactive)
NHLRC2 (UniProt Q8NBF2)	-0.124 (inactive)
MRPS25 (UniProt P82663)	-0.071 (inactive)
MINK1 (UniProt Q8N4C8)	0.021 (inactive)
OSBPL8 (UniProt Q9BZF1)	-0.378 (inactive)
NDUFA9 (UniProt Q16795)	-0.101 (inactive)
NTMT1 (UniProt Q9BV86)	0.095 (inactive)
NFATC3 (UniProt Q12968)	-0.209 (inactive)
NAA11 (UniProt Q9BSU3)	-0.075 (inactive)
NUDT1 (UniProt P36639)	0.946 (active)
MRPS18B (UniProt Q9Y676)	-0.043 (inactive)
NOP56 (UniProt O00567)	0.202 (inactive)
MRPS15 (UniProt P82914)	-0.041 (inactive)
MXRA7 (UniProt P84157)	0.075 (inactive)
NPC1 (UniProt O15118)	-0.184 (inactive)
NUCKS1 (UniProt Q9H1E3)	0.138 (inactive)
NCAPG (UniProt Q9BPX3)	-0.197 (inactive)

Target	log2 fold change
NDUFB7 (UniProt P17568)	-0.002 (inactive)
NACC1 (UniProt Q96RE7)	-0.352 (active)
NDUFS8 (UniProt O00217)	-0.145 (inactive)
NCL (UniProt P19338)	0.07 (inactive)
NOB1 (UniProt Q9ULX3)	-0.15 (inactive)
NDUFA12 (UniProt Q9UI09)	-0.31 (active)
NBN (UniProt O60934)	-0.025 (inactive)
NIBAN1 (UniProt Q9BZQ8)	-0.277 (active)
OXSR1 (UniProt O95747)	-0.111 (inactive)
NFYC (UniProt Q13952)	0.019 (inactive)
NAPG (UniProt Q99747)	-0.248 (inactive)
NUP210 (UniProt Q8TEM1)	-0.52 (active)
MRPS24 (UniProt Q96EL2)	-0.159 (inactive)
NMT1 (UniProt P30419)	-0.053 (inactive)
NUP205 (UniProt Q92621)	-0.167 (inactive)
MRPL46 (UniProt Q9H2W6)	-0.073 (inactive)
MON1B (UniProt Q7L1V2)	-0.406 (active)
NFX1 (UniProt Q12986)	-0.051 (inactive)
MRPS16 (UniProt Q9Y3D3)	-0.19 (inactive)

Compound: CC(C)C[C@@H](C=O)NC(=O)[C@H](CC(C)C)NC(=O)[C@H](CC(C)C)NC(=O)OCc1ccccc1
Assay: as above
Summary of the method: as §1

Target	log2 fold change
NDUFA6 (UniProt P56556)	-0.045 (inactive)
MORF4L2 (UniProt Q15014)	0.271 (inactive)
NOL7 (UniProt Q9UMY1)	0.141 (inactive)
NELFA (UniProt Q9H3P2)	-0.043 (inactive)
NHLRC2 (UniProt Q8NBF2)	0.143 (inactive)
MRPS25 (UniProt P82663)	0.017 (inactive)
MINK1 (UniProt Q8N4C8)	0.044 (inactive)
OSBPL8 (UniProt Q9BZF1)	0.046 (inactive)
NDUFA9 (UniProt Q16795)	0 (inactive)
NTMT1 (UniProt Q9BV86)	-0.052 (inactive)
NFATC3 (UniProt Q12968)	0.145 (inactive)
NAA11 (UniProt Q9BSU3)	0.072 (inactive)
NUDT1 (UniProt P36639)	-0.082 (inactive)
MRPS18B (UniProt Q9Y676)	0.137 (inactive)
NOP56 (UniProt O00567)	0.234 (inactive)
MRPS15 (UniProt P82914)	0.004 (inactive)
MXRA7 (UniProt P84157)	-0.083 (inactive)
NPC1 (UniProt O15118)	0.006 (inactive)
NUCKS1 (UniProt Q9H1E3)	-0.029 (inactive)
NCAPG (UniProt Q9BPX3)	-0.005 (inactive)

Target	log2 fold change
NDUFB7 (UniProt P17568)	-0.055 (inactive)
NACC1 (UniProt Q96RE7)	-0.014 (inactive)
NDUFS8 (UniProt O00217)	0.017 (inactive)
NCL (UniProt P19338)	0.121 (inactive)
NOB1 (UniProt Q9ULX3)	0.053 (inactive)
NDUFA12 (UniProt Q9UI09)	0.021 (inactive)
NBN (UniProt O60934)	0.007 (inactive)
NIBAN1 (UniProt Q9BZQ8)	0.037 (inactive)
OXSR1 (UniProt O95747)	-0.05 (inactive)
NFYC (UniProt Q13952)	-0.061 (inactive)
NAPG (UniProt Q99747)	0.028 (inactive)
NUP210 (UniProt Q8TEM1)	-0.007 (inactive)
MRPS24 (UniProt Q96EL2)	0.051 (inactive)
NMT1 (UniProt P30419)	0.008 (inactive)
NUP205 (UniProt Q92621)	-0.058 (inactive)
MRPL46 (UniProt Q9H2W6)	0.064 (inactive)
MON1B (UniProt Q7L1V2)	0 (inactive)
NFX1 (UniProt Q12986)	0.227 (inactive)
MRPS16 (UniProt Q9Y3D3)	0.015 (inactive)
